PubChem BioAssay (NCI)
The panel holds about 83,000 compounds, 20% with a hit somewhere; the sample as a whole holds those more often.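 Assay: single dose, 48 h. Readout: percent growth (0 = no net growth; negative = cell death). Active: <10.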 Values without a mark were called inactive. Active and inactive are the calls of the source.

Assays:
Assay in all cases: NCI-60 one-dose screen, 48 h (100 = growth as untreated, 0 = no growth, -100 = all killed)
Details in all cases: 10 µM unless noted
NCI-H23 lung = test system: NCI-H23 lung
NCI-H226 lung = test system: NCI-H226 lung
NCI-H322M lung = test system: NCI-H322M lung
HOP-62 NSCLC = test system: HOP-62 NSCLC
NCI-H460 lung = test system: NCI-H460 lung
HOP-92 NSCLC = test system: HOP-92 NSCLC
NCI-H522 lung = test system: NCI-H522 lung
A549/ATCC NSCLC = test system: A549/ATCC NSCLC
786-0 renal = test system: 786-0 renal
COLO 205 colon = test system: COLO 205 colon

Cc1ccc(O)c(C(=O)O)c1
growth (NCI-H23 lung): 100% | growth (NCI-H226 lung): 105% | growth (NCI-H322M lung): 115% | growth (HOP-62 NSCLC): 99.8% | growth (NCI-H460 lung): 103% | growth (HOP-92 NSCLC): 101% | growth (NCI-H522 lung): 99% | growth (A549/ATCC NSCLC): 103% | growth (786-0 renal): 104% | growth (COLO 205 colon): 120%

COc1ccc(-c2cnc(N)nc2-c2ccc(OC)cc2O)cc1
growth (NCI-H23 lung): 92.5% | growth (NCI-H226 lung): 99.8% | growth (NCI-H322M lung): 90.4% | growth (HOP-62 NSCLC): 110% | growth (NCI-H460 lung): 89.8% | growth (HOP-92 NSCLC): 57.8% | growth (NCI-H522 lung): 79.6% | growth (A549/ATCC NSCLC): 93.1% | growth (786-0 renal): 90% | growth (COLO 205 colon): 113%

CC(O)(CO)c1ccccc1 (centres undefined)
growth (NCI-H23 lung): 96% | growth (NCI-H226 lung): 99.6% | growth (NCI-H322M lung): 102% | growth (HOP-62 NSCLC): 96.9% | growth (NCI-H460 lung): 105% | growth (HOP-92 NSCLC): 94.2% | growth (NCI-H522 lung): 105% | growth (A549/ATCC NSCLC): 99.2% | growth (786-0 renal): 99% | growth (COLO 205 colon): 103%

CO[C@@H]1[C@H](N(C)C(=O)c2ccccc2)C[C@@H]2O[C@]1(C)n1c3ccccc3c3c4c(c5c6ccccc6n2c5c31)C(=O)NC4=O
growth (NCI-H23 lung): 44.2% | growth (NCI-H226 lung): 29% | growth (NCI-H322M lung): 38.9% | growth (HOP-62 NSCLC): 28.5% | growth (NCI-H460 lung): 48.2% | growth (HOP-92 NSCLC): 4.48% (active) | growth (NCI-H522 lung): 21.2% | growth (A549/ATCC NSCLC): 27.3% | growth (COLO 205 colon): 2.3% (active)

COc1cc(-c2cc(=O)oc3cc(O)ccc23)c(OC)c2c1OCO2
growth (NCI-H23 lung): 83.5% | growth (NCI-H226 lung): 86.4% | growth (NCI-H322M lung): 89.4% | growth (HOP-62 NSCLC): 92.7% | growth (NCI-H460 lung): 88.9% | growth (HOP-92 NSCLC): 79% | growth (NCI-H522 lung): 81.7% | growth (A549/ATCC NSCLC): 87% | growth (786-0 renal): 95.6% | growth (COLO 205 colon): 102%

COc1c(Cl)cc(Cl)c2ccc(C=C3C(=O)N(C)C(=O)N(C)C3=O)nc12
growth (NCI-H23 lung): 104% | growth (NCI-H226 lung): 100% | growth (NCI-H322M lung): 106% | growth (HOP-62 NSCLC): 37.3% | growth (NCI-H460 lung): 96.8% | growth (HOP-92 NSCLC): 119% | growth (NCI-H522 lung): 92.2% | growth (A549/ATCC NSCLC): 111% | growth (786-0 renal): 53.7% | growth (COLO 205 colon): 110%

COC(=O)CCCCCCCCC1(C)C=CC(C(C)O)=CC1 (centres undefined)
growth (NCI-H23 lung): 96.2% | growth (NCI-H226 lung): 97% | growth (NCI-H322M lung): 109% | growth (HOP-62 NSCLC): 101% | growth (NCI-H460 lung): 111% | growth (HOP-92 NSCLC): 93.2% | growth (NCI-H522 lung): 89% | growth (A549/ATCC NSCLC): 94% | growth (786-0 renal): 108% | growth (COLO 205 colon): 111%

COc1ccccc1/C=C1\Oc2cc(OCCCN3CCCC3)ccc2C1=O
growth (NCI-H23 lung): 83% | growth (NCI-H226 lung): 98.7% | growth (NCI-H322M lung): 96.5% | growth (HOP-62 NSCLC): 88.5% | growth (NCI-H460 lung): 95.9% | growth (HOP-92 NSCLC): 63.1% | growth (NCI-H522 lung): 104% | growth (A549/ATCC NSCLC): 99.9% | growth (786-0 renal): 94% | growth (COLO 205 colon): 96.4%

COc1cc2c(cc1[N+](=O)[O-])-c1ccc([N+](=O)[O-])cc1/C2=N/NC(N)=S
growth (NCI-H23 lung): 71.5% | growth (NCI-H226 lung): 62.6% | growth (NCI-H322M lung): 93.9% | growth (HOP-62 NSCLC): 99.9% | growth (NCI-H460 lung): 29.6% | growth (HOP-92 NSCLC): 78.3% | growth (NCI-H522 lung): 35.5% | growth (A549/ATCC NSCLC): 69.2% | growth (786-0 renal): 70.6% | growth (COLO 205 colon): 66.7%

CN(Cc1ccccc1)c1nc(Cl)c(C2CC(c3ccc(Cl)cc3)=Cc3[nH][nH]c(=O)c32)s1 (centres undefined)
growth (NCI-H23 lung): 98.3% | growth (NCI-H226 lung): 97.1% | growth (NCI-H322M lung): 110% | growth (HOP-62 NSCLC): 101% | growth (NCI-H460 lung): 92.7% | growth (HOP-92 NSCLC): 102% | growth (NCI-H522 lung): 89.7% | growth (A549/ATCC NSCLC): 107% | growth (786-0 renal): 89.4% | growth (COLO 205 colon): 124%

N#Cc1c(Nc2ccccc2)nn2cc(-c3nc4ccccc4s3)c(N)nc12
growth (NCI-H23 lung): 60.3% | growth (NCI-H226 lung): 65.6% | growth (NCI-H322M lung): 86.2% | growth (HOP-62 NSCLC): 92.9% | growth (NCI-H460 lung): 61.8% | growth (HOP-92 NSCLC): 80.6% | growth (NCI-H522 lung): 72.8% | growth (A549/ATCC NSCLC): 80.6% | growth (786-0 renal): 76.3% | growth (COLO 205 colon): 114%

Fc1ccc(C2CC(c3cccc(Nc4ccncc4)c3)=NN2c2ccc(Cl)cc2)cc1 (centres undefined)
growth (NCI-H23 lung): 88.6% | growth (NCI-H226 lung): 91.4% | growth (NCI-H322M lung): 78% | growth (HOP-62 NSCLC): 64.9% | growth (NCI-H460 lung): -53.9% (active) | growth (HOP-92 NSCLC): 52.2% | growth (NCI-H522 lung): 83.1% | growth (A549/ATCC NSCLC): 52.6% | growth (786-0 renal): 104% | growth (COLO 205 colon): -59.8% (active)

COc1cc(/C=C/C(=O)c2c(C)oc3nc[nH]c(=O)c23)ccc1O
growth (NCI-H23 lung): 98.7% | growth (NCI-H226 lung): 102% | growth (NCI-H322M lung): 98.3% | growth (HOP-62 NSCLC): 93.9% | growth (NCI-H460 lung): 103% | growth (HOP-92 NSCLC): 116% | growth (NCI-H522 lung): 101% | growth (A549/ATCC NSCLC): 101% | growth (786-0 renal): 102% | growth (COLO 205 colon): 102%
